Assay results as given in PubChem BioAssay (NCI).
This is part of a sample that, as a whole, favours compounds with a hit. Of some 79,000 tested, about 15% had one in any assay. Cut-off read from the data, not from the text of the source: active = growth inhibition above about 70%; inactive = the rest.

Legend:
[1] = NCI Yeast Anticancer Drug Screen. Data for the rad50 strain (AID 155);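 note: 0% = growth of vehicle-only cultures of the same strain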; settings: S. cerevisiae rad50 strain growth inhibition, stronger effect = higher value; at 50.0 µM unless noted
How it was run: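 Relative growth inhibition (compound vs vehicle) was measured in yeast with a defined repair-gene alteration.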

[2] = NCI Yeast Anticancer Drug Screen. Data for the mec2-1 strain (AID 157); settings: S. cerevisiae mec2-1 strain, stronger effect = higher value; at 50.0 µM unless noted
How it was run: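 Using mec2-1 yeast: add compound, measure growth, express inhibition versus vehicle-treated cultures.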

[3] = NCI Yeast Anticancer Drug Screen. Data for the sgs1 mgt1 strain (AID 161);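 note: 0% = growth of cultures given vehicle only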; settings: S. cerevisiae sgs1 mgt1 strain, stronger effect = higher value; at 50.0 µM unless noted
How it was run: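 Compounds are added to genetically altered yeast, and growth is compared with cultures given vehicle alone to give percent inhibition.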

[4] = NCI Yeast Anticancer Drug Screen. Data for the cln2 rad14 strain (AID 165);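 note: 0% = growth equal to vehicle treated cultures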; settings: S. cerevisiae cln2 rad14 strain, stronger effect = higher value; at 50.0 µM unless noted
How it was run: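 Yeast strain cln2 rad14, bearing defects in cell cycle control and DNA repair, serves as the test system; values reflect growth inhibition compared with vehicle.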

[5] = NCI Yeast Anticancer Drug Screen. Data for the bub3 strain (AID 167); settings: S. cerevisiae bub3 mutant strain, stronger effect = higher value; at 50.0 µM unless noted
How it was run: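 Screening used yeast with an engineered genetic alteration affecting cell cycle control. Compound-exposed cultures were compared with vehicle cultures, and reduced growth was taken as inhibition.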

[6] = NCI Yeast Anticancer Drug Screen. Data for the mlh1 rad18 strain (AID 175); settings: S. cerevisiae mlh1 rad18 strain growth inhibition, stronger effect = higher value; at 50.0 µM unless noted
How it was run: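 Steps: expose repair-defective yeast to compound; measure growth; express inhibition against vehicle-treated controls.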

Measured: growth inhibition

O=C(COc1ccc(Cl)cc1)Nc1cc(Cl)c(Cl)cc1Cl
inactive: [1] -1.55% | [2] -7.2% | [3] 3.1% | [4] -17.7% | [5] 11.2% | [6] 1.3%

O=C(Oc1ccc(O)cc1)N(c1cccc2ccccc12)c1cccc2ccccc12
inactive: [1] 38% | [2] 18.1% | [3] 40.6% | [4] 22.4% | [5] 66% | [6] 44.2%

C=C(C#N)CSc1c(Cl)c(Cl)c(Cl)c(Cl)c1Cl
inactive: [1] 34.5% | [2] 13% | [3] 9.2% | [4] 17.7% | [5] 16.8% | [6] 62.6%

c1ccc(CSCc2cnc[nH]2)cc1
inactive: [1] -1.3% | [2] 0.6% | [3] -1.95% | [4] 14.8% | [5] 5.7% | [6] -6.95%

CC(=O)CC(=O)Nc1ccc(OS(N)(=O)=O)cc1
inactive: [1] -9.55% | [2] -22.4% | [3] 1.95% | [4] 3.1% | [5] 2.3% | [6] -15.2%

O=S1(=O)CS/C(=N\C(=S)N(c2ccccc2)c2ccccc2)N1c1ccccc1
inactive: [1] 32.5% | [2] -11.3% | [3] -3.4% | [4] 18.2% | [5] 4.75% | [6] 2.2%

CCOC(=O)C(=CNc1ccc(OC)cc1[N+](=O)[O-])C(=O)OCC
inactive: [1] 11.7% | [2] 7.85% | [3] 11.6% | [4] 0.3% | [5] 11.3% | [6] 15.1%

CCN(CC(COc1ccc2c(c1)[n+]([O-])nc(N)[n+]2[O-])OC(C)=O)C(C)=O (stereo unspecified)
inactive: [1] 42.9% | [2] 38.3% | [3] 41.5% | [4] 40.1% | [5] 25.4% | [6] 41.3%

COc1cc(C(=O)N2CCOC23CCN(Cc2ccccc2)CC3)cc(OC)c1OC
inactive: [1] -1.5% | [2] -30.6% | [3] -7.8% | [4] 13.2% | [5] -6.9% | [6] 2.7%

Cc1ccc(NCC2CC/C(=C\c3ccc(Cl)cc3)C2=O)cc1 (stereo unspecified)
inactive: [1] -43.8% | [2] -22.8% | [3] -33.4% | [4] -50.5% | [5] -10.2% | [6] -32.3%

Cc1cn(C2CC(O)C(CO)O2)c(=O)nc1N1CCSCC1 (stereo unspecified)
inactive: [1] 2.5% | [2] -7.05% | [3] -2.6% | [4] -32.8% | [5] -12% | [6] -8.8%

O=[N+]([O-])c1ccc(N=Cc2ccc(N(CCF)CCF)cc2)cc1
inactive: [1] 6.9% | [2] 15.9% | [3] 16.1% | [4] -60% | [5] -9.2% | [6] 10.9%

CCCCCCCCCCCCSC(=S)c1c(C)[nH]n(CCCCCCCCCCCC)c1=O
inactive: [1] 39.9% | [2] 25.9% | [3] 42.3% | [4] 26.2% | [5] 21.9% | [6] 12.8%

COc1ccc(-c2nc(N)c3ncn(C4OC(CO)C(O)C4O)c3n2)cc1 (stereo unspecified)
inactive: [1] -13.2% | [2] -23.9% | [3] -7.15% | [4] -12.2% | [5] -27.1% | [6] 15.4%

CCOC(=O)[C@]12C3C=CC(C3)C1C(=O)C1OC12 (stereo partly specified)
inactive: [1] -29% | [2] -26.8% | [3] -19.3% | [4] -0.5% | [5] -26.6% | [6] -45.1%

CCOC(=O)C(C)NC(=O)NC12CC3CC(CC(F)(C3)C1)C2 (stereo unspecified)
inactive: [1] 31.3% | [2] 10.6% | [3] 3.1% | [4] 6.35% | [5] 8.45% | [6] -0.2%

CC1CCCCN1Cc1ccccc1COC(=O)c1ccc([N+](=O)[O-])cc1Cl (stereo unspecified)
inactive: [1] 41.1% | [2] 30.4% | [3] 49.9% | [4] 8.85% | [5] 21.4% | [6] -3.6%

CC(C)(CO)CNC(=O)C(C)(C)CO
inactive: [1] 7.8% | [2] 14.1% | [3] -5% | [4] 21.1% | [5] 16.8% | [6] -4.4%

CN(C)C(=O)OC(Cn1cncn1)(Cn1cncn1)c1ccc(Cl)cc1Cl
inactive: [1] -29.8% | [2] 13% | [3] 7.5% | [4] -10.8% | [5] 5.1% | [6] -16.8%

OCCCC(O)CCC(O)CCC(O)CCCO (stereo unspecified)
inactive: [1] -4% | [2] -20.1% | [3] 9.15% | [4] 9.5% | [5] -22.8% | [6] 5.15%

Cn1ccnc1C(O)(c1nccn1C)c1nccn1C
inactive: [1] -5.75% | [2] -2.55% | [3] 2.15% | [4] 19.1% | [5] -8.35% | [6] 16.2%
